# Reference: PubChem BioAssay (NCATS)
# Records with an inconclusive call do not appear. A call without a number means that no potency is given here. A number with no mark means an inactive call. Active and inactive are the calls of the source. Calls come from the whole dose curve; as a rule, active = well fitted curve in the direction sought with a large enough effect; inconclusive = small, poorly fitted or top-dose-only effect, or another doubt; inactive = no such curve, though single readings can be large; an effect the other way counts as inactive or inconclusive.
# Legend:
# [1] = target: Cytochrome P450 3A7 (Homo sapiens) (UniProt P24462); experiment: Cytochrome P450 family 3 subfamily A member 7 (CYP3A7) small molecule antagonists: luciferase biochemical qHTS assay (AID 1963596); conditions: P450-Glo CYP3A7 enzyme luminescence, 1 h; series mostly up to 57.4 µM; note: nearly all actives have a fitted effect of over 40% in size; note: potency is the fitted concentration of half-maximal effect
# Chain of Cytochrome P450 3A7 (Homo sapiens) (P24462 whole entry, looked up): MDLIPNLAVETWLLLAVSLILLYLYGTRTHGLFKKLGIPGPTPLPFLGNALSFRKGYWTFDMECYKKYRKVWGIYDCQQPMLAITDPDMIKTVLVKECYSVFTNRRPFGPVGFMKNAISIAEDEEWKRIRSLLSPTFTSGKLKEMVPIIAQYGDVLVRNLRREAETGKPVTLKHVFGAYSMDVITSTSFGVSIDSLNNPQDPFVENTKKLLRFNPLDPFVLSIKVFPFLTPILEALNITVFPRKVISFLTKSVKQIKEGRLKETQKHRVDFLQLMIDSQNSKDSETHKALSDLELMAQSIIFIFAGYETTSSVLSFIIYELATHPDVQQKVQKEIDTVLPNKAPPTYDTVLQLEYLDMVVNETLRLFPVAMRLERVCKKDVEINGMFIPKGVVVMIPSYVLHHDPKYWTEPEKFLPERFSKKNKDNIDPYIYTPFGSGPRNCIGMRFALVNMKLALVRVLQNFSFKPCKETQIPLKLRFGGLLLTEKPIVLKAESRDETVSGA
# Method in brief: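 Luminescence read-out (relative luminescence units) after 20 min with detection reagent, which stops the reaction. Enzyme, proluciferin substrate and compound preincubated 10 min, RT; NADPH regeneration system then started 1 h reaction. Ketoconazole as positive control.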
# [2] = Viability qHTS for spleen associated tyrosine kinase inhibitor (SYKi) drug resistant MV4-11 cells (AID 1963824); conditions: SYKi-resistant MV4-11 viability, CellTiter-Glo, 72 h; series mostly up to 45 µM; note: nearly all actives have a fitted effect of over 35% in size
# Method in brief: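 SYK-inhibitor-resistant MV4-11 AML cells were seeded at 500 per well onto compound and cultured 72 hours (37 °C, 5% CO2). CellTiter-Glo was then added, and after 10 min at room temperature, luminescence gave viability.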
# [3] = Cellular viability qHTS for adrenocortical cancer (ACC) cell line SW-13 (AID 1963989); conditions: SW-13 ACC cells viability, CellTiter-Glo, 48 h; activity (max response): active compounds read low;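 note: cells grown in serum-free medium with ITS supplement; nearly all actives have a fitted effect of over 65% in size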
# Method in brief: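 Viability was read as CellTiter-Glo luminescence after 48 h compound treatment (up to 46 uM final) of SW-13 cells grown serum-free; titration curves were fit with a four-parameter logistic model to give IC50 and efficacy.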
# [4] = Cellular viability qHTS for adrenocortical cancer (ACC) cell line NCI-H295R (AID 1963990); conditions: CellTiter-Glo ATP luminescence, 48 h; series mostly up to 46.1 µM; note: nearly all actives have a fitted effect of over 60% in size; note: potency is the fitted concentration of half-maximal effect
# Method in brief: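 CellTiter-Glo ATP luminescence, read 48 h after compound addition, measured viability of NCI-H295R adrenocortical cells grown serum-free with ITS. Final concentrations spanned up to 46 uM. Data normalized to DMSO and doxorubicin, fitted for IC50 and maximal response.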
# [5] = Viability qHTS for spleen associated tyrosine kinase inhibitor (SYKi) naive MV4-11 cells (AID 1963823); conditions: MV4-11 AML viability, CellTiter-Glo luminescence, 72 h; series mostly up to 45 µM; note: nearly all actives have a fitted effect of over 40% in size; note: potency is the fitted concentration of half-maximal effect
# Method in brief: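 Read-out: CellTiter-Glo luminescence. Exposure: 72 hr, 37 C, 5% CO2, 95% humidity. Cells: MV4-11 without SYK inhibitor history, 500/well, qHTS format.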
smiles,measurement,setting,value
Cc1ccc(Cl)c(O)c1,Potency,[1],inactive
same,Potency,[2],inactive
same,activity (max response),[3],12.5%
same,Potency,[4],inactive
NC1=NC(=O)C(c2ccccc2)O1 (stereo not given),Potency,[1],inactive
same,activity (max response),[3],8.75%
Oc1ccccc1-c1ccccc1,Potency,[1],inactive
same,activity (max response),[3],-7.15%
O=C(N[C@H]1N=C(c2ccccc2F)c2cccc3c2N(CC3)C1=O)c1cc2ccccc2[nH]1,Potency,[1],inactive
same,activity (max response),[3],11.2%
CN(C)C(=O)Oc1cc(OC(=O)N(C)C)cc(C(O)CNC(C)(C)C)c1 (stereo not given),Potency,[1],inactive
same,activity (max response),[3],-8.28%
same,Potency,[4],inactive
CC(=O)Nc1cc([As](=O)(O)O)ccc1O,Potency,[1],inactive
same,activity (max response),[3],8.13%
same,Potency,[4],inactive
NC(=O)[C@@H](CC1CC1)[C@@H](CCC(F)(F)F)C(=O)N[C@H]1N=C(c2ccccc2)c2cccc(F)c2NC1=O,Potency,[1],inactive
same,activity (max response),[3],-14.1%
CCN[C@@H](C)Cc1ccccc1,Potency,[1],inactive
same,activity (max response),[3],-5.58%
same,Potency,[4],inactive
Cc1c(Cl)c(OCC(=O)N2CCN(C)CC2)nc2sc(C(=O)NC3CC3)c(N)c12,Potency,[5],inactive
C=C(C)[C@@]12O[C@@H]1[C@@]1(C)C(=C[C@H]2O)CC[C@@H](O)[C@@H]1C,Potency,[5],inactive
FC(F)(F)c1cccc(C2=CCN(CCc3ccc4ccccc4c3)CC2)c1,Potency,[5],inactive
C[C@]12C/C(=C/O)C(=O)C[C@@H]1CC[C@@H]1[C@@H]2CC[C@@]2(C)[C@H]1CC[C@]2(C)O,Potency,[5],18.8 µM (active)
C=C(CO)[C@@]12O[C@@H]1[C@@]1(C)C(=CC2=O)CC[C@@H](O)[C@@H]1C,Potency,[5],8.2 µM (active)
NC(=O)c1cc([N+](=O)[O-])cc([N+](=O)[O-])c1,Potency,[1],11 µM (active)
same,Potency,[4],3.66 µM (active)
CCCSP(=O)(OCC)SCCC,Potency,[5],0.016 µM (active)
CCOP(=O)(OCC)Oc1ccc2c(C)cc(=O)oc2c1,Potency,[5],inactive
NC(=O)c1ncn2c1CN=C(c1ccccc1Br)c1cc(F)ccc1-2,Potency,[5],20.6 µM (active)
CN1CN(c2ccccc2)C2(CCN(CCCC(=O)c3ccc(F)cc3)CC2)C1=O,Potency,[5],inactive
COP(=O)(OC)OC=C(Cl)Cl,Potency,[1],inactive
same,activity (max response),[3],13.5%
same,Potency,[4],inactive
COC1=CC(=O)O[C@@H](CCc2ccccc2)C1,Potency,[5],inactive
Nc1ccc(Cl)cc1C(=O)c1ccccc1F,Potency,[5],inactive
CC(Cc1ccccc1)NCCCCl (stereo not given),Potency,[1],inactive
same,activity (max response),[3],-2.78%
same,Potency,[4],inactive
CC1Sc2c(C(=O)O)c(=O)c3cc(F)c(N4CCNCC4)cc3n21 (stereo not given),Potency,[1],inactive
same,activity (max response),[3],7.63%
same,Potency,[4],inactive
COC1CC(O[C@H]2CC[C@]3(C=O)C4CC[C@]5(C)[C@@H](C6=CC(=O)OC6)CC[C@]5(O)[C@@H]4CC[C@]3(O)C2)OC(C)C1O[C@@H]1O[C@H](CO)[C@@H](O)[C@H](O)[C@H]1O (stereo not given in full),Potency,[5],0.0862 µM (active)
O=C1CN=C(c2ccccc2)c2cc([N+](=O)[O-])ccc2N1,Potency,[1],inactive
same,activity (max response),[3],-7.73%
same,Potency,[4],inactive
S=C(NC1CCCCC1)N1CCC(c2cnc[nH]2)CC1,Potency,[5],inactive
CCCC1CCCCN1 (stereo not given),Potency,[1],inactive
same,activity (max response),[3],12.1%
same,Potency,[4],inactive
O=[N+]([O-])c1cc([N+](=O)[O-])c2ccccc2c1,Potency,[1],inactive
same,activity (max response),[3],-5.95%
same,Potency,[4],inactive
O=C(NCCN1CCC2(CC1)C(=O)NCN2c1cccc(F)c1)c1ccc2ccccc2c1,Potency,[5],9.2 µM (active)
CCCN1CCC[C@@H]2Cc3[nH]ncc3C[C@H]21,Potency,[1],inactive
same,activity (max response),[3],1.08%
same,Potency,[4],inactive
CN(CC[C@H](N)CC(=O)N[C@H]1C=C[C@@H](n2ccc(N)nc2=O)O[C@@H]1C(=O)O)C(=N)N,viability (% of control),[5],83.5% [at 9.25 µM]
CC1CCCC(O)CCC/C=C/c2cc(O)cc(O)c2C(=O)O1 (stereo not given),Potency,[5],14.3 µM (active)
Nc1ccc([N+](=O)[O-])cc1,Potency,[1],inactive
same,Potency,[4],inactive
CCC(C)(OC(C)=O)C(=O)O[C@H]1[C@H](OC(C)=O)C[C@@H]2[C@@](C)([C@@H]3C[C@H]4C=CO[C@H]4O3)[C@H](C)C[C@H](OC(C)=O)[C@@]2(COC(C)=O)[C@@]12CO2 (stereo not given in full),Potency,[5],inactive
O=S(=O)(c1ccc(Cl)cc1)c1ccc(Cl)cc1,Potency,[1],2.02 µM (active)
same,Potency,[4],inactive
CNC(C)Cc1ccccc1OC (stereo not given),Potency,[1],inactive
same,activity (max response),[3],-2.94%
same,Potency,[4],inactive
CC(C)=C1CC[C@]23CO[C@H](C2)[C@@](O)(C(=O)O)CCC13 (stereo not given in full),Potency,[5],inactive
CO[C@@H]1[C@H](O)[C@@H](O[C@@H]2C[C@H]3CC[C@@H]4C(CC[C@]5(C)[C@@H](C6=CC(=O)OC6)CC[C@]45O)[C@@]3(C)[C@H](O)C2)O[C@H](C)[C@@H]1O (stereo not given in full),Potency,[5],0.0632 µM (active)
